p53null 39C tox: qHTS Screen for Compounds that Selectively Target Cancer Cells with p53 Mutations: Cytotoxicity of p53 Null Cells at the Nonpermissive Temperature | Potency, µM (series often up to 46.1 µM), for inactives: at the top dose activity, negative = cell killing, hits mostly cytotoxic | actives 0.97% (n = 55,000) | H1299 p53-null (neo) cells, 39C, ATPlite viability, 24 h;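 also: 0% = DMSO only and -100% = full killing by 100 µM tamoxifen; nearly all actives have a fitted effect of over 50% in size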
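ATP-luminescence viability readout (ATPlite, 20 min RT) after 24 hr compound treatment at 39C of H1299-neo or H1299-p53A138V cells; titration up to 46 uM; normalized to DMSO and 100 uM tamoxifen; Hill-fit AC50.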
GALC G270D act: A Novel Cell-Based Assay to Identify Small Molecules for B -Galactocerebrosidase. 145M-Twi-hGALC-G270D cells (Twitcher mouse brain line with human GALC G270D), HMU-beta-Gal fluorescence, 48 h. Potency, µM (doses to about 57.5 µM), most hits filed as activators. P54803. actives 0.1% (n = 45,000); also: 0% is about no effect; nearly all actives have a fitted effect of over 65% in size
Target sequence (P54803 whole entry G286D): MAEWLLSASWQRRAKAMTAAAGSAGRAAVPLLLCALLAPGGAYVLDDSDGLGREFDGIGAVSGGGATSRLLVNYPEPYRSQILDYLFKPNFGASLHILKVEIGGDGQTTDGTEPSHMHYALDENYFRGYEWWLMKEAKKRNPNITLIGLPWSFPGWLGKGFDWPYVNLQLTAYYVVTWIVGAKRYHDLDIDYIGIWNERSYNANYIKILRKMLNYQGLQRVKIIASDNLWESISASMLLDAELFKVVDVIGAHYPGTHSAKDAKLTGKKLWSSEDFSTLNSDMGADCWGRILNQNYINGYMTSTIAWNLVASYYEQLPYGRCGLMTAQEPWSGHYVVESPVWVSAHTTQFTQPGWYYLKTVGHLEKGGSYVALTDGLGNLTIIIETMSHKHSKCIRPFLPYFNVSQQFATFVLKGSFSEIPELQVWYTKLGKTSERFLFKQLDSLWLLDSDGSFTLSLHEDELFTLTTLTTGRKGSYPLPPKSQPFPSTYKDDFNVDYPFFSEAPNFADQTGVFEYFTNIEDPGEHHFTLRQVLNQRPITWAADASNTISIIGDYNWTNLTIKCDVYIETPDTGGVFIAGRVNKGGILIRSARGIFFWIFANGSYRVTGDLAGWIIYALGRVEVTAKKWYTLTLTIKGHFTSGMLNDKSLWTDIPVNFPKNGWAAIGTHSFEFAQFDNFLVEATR
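Brain-derived Twitcher mouse 145M-Twi cells stably expressing human GALC-G270D or wild-type GALC, treated live, then residual GALC activity read by fluorescence of HMU-b-Gal substrate (0.1 mM final) in citrate-phosphate buffer pH 5.2 with sodium taurocholate. Signal increase indicates enhancement.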
p53null 32C tox: qHTS Screen for Compounds that Selectively Target Cancer Cells with p53 Mutations: Cytotoxicity of p53 Null Cells at the Permissive Temperature. actives 0.62% (n = 55,000). Potency, µM (highest dose often 46.1 µM), for inactives: at the top dose activity change, negative = cytotoxicity, hits mostly cytotoxic. H1299-neo p53 null cells, ATP luminescence, 24 h, 32C;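 also: 0% = DMSO only and -100% = full killing by 100 µM tamoxifen; nearly all actives have a fitted effect of over 55% in size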
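H1299-neo, 600 cells/well; overnight 37C; cpd up to 46 uM, 24 h at 32C; ATPlite luminescence after 20 min RT; normalized to DMSO (0%) and tamoxifen 100 uM (100% kill); Hill-fit AC50.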
FH mod: Identification of activators of human fumarate hydratase by quantitative high-throughput screening. Fumarate hydratase, mitochondrial (Homo sapiens), P07954. FH coupled MDH/diaphorase resazurin fluorescence, 15 min. AID 1347055, 2019. actives 0.22% (n = 54,000). Potency, µM (titrated, usually from 79.9 µM), for the others: top-dose activity change, negative = inhibition, usual class: inhibitors; also: % is scaled to controls: 0 for no effect and ±100 for the full control effect; the screen sought activators but most active calls are inhibition curves; nearly all actives have a fitted effect of over 45% in size
NTMT1 inhibitor: Primary qHTS for Inhibitors of N-terminal methyltransferase 1 (NTMT1): MTaseGlo Assay | NTMT1 MTase-Glo SAH luminescence, purified enzyme | Potency, µM (doses to about 114 µM), inactives show top-dose activity change, negative = inhibition, usual class: inhibitors | actives 2.5% (n = 59,000) | AID 1645870, 2021;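 also: plate controls were DMSO vehicle for no effect and no enzyme for full effect; nearly all actives have a fitted effect of over 65% in size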
Numbers without * were called inactive; i = inactive; ? = inconclusive; . = no result shown; ! = repeats disagree; [ ] = another dose, or the depositor's remark. The sample as a whole holds a higher share of hits than the screen did. Calls follow the shape of the dose curve; as a rule, active = well fitted curve in the direction sought with a large enough effect; inconclusive = small, poorly fitted or top-dose-only effect, or another doubt; inactive = no such curve, though single readings can be large; an effect the other way counts as inactive or inconclusive. Potency is read from the fitted curve at half-maximal effect.

SMILES	p53null 39C tox	GALC G270D act	p53null 32C tox	FH mod	NTMT1 inhibitor
CNC(=O)C1=C(C)NC(Nc2nc3ccccc3o2)=NC1c1[nH]ncc1Cl (configuration not stated)	.	.	.	.	12%
Cn1nc(-c2ccc(C(F)(F)F)cc2)nc2c(=O)n(C)c(=O)nc1-2	.	.	.	4µM*	-3%[57.5 µM]
COc1cc(/C=C(\C#N)c2nc3ccc(C)cc3[nH]2)ccc1OCc1ccc(C)cc1	13µM*	i	?	4%	13%
CC(=O)Nc1ccc(NC(=O)c2nc(S(=O)(=O)Cc3ccc(F)cc3)ncc2Cl)cc1	-28%	i	-11%	-5%	11%
O=C1CC(c2nc3ccccc3n2CCC2CCCCC2)CN1c1ccccc1Cl (configuration not stated)	16µM*	i	?	-13%	3%
Cc1cccc(-n2ncc3c(NC4CCCCC4)ncnc32)c1	0%	.	-25%	.	.
CC(C)c1ccc(S(=O)(=O)c2nnn3c2nc(N2CCN(C)CC2)c2sccc23)cc1	-19%	i	11%	-35%	-9%
Cc1ccc(NC(=O)CN2C(=O)N/C(=C\c3cccn3-c3ccc(C(=O)O)cc3)C2=O)cc1	.	.	.	.	6%
CCOC(=O)c1ccc(NC(=O)c2nsc3ccccc23)cc1	10µM*	i	7.9µM*	-27%	?
N#Cc1cccc(-c2ccc(NC(=O)c3cccs3)cn2)c1	.	.	.	.	5%
Cn1cnc2c(F)c(Nc3ccc(Br)cc3Cl)c(C(=O)NOCCO)cc21	.	i	.	6%	89µM*!
CC(=O)Nc1sc2c(c1-c1nc3ccccc3s1)CCN(C(=O)OC(C)(C)C)C2	.	.	.	.	-1%
CCS(=O)(=O)c1cccc(-c2cc(C(=O)NC3CCN(C)CC3)c(C)c3[nH]c4ncc(C)cc4c23)c1	.	.	.	-20%	28µM*!
Cc1[nH]c(C=C2C(=O)Nc3ccc(S(=O)(=O)Cc4c(Cl)cccc4Cl)cc32)c(C)c1C(=O)N1CCC[C@H]1CN1CCCC1	.	.	.	2%[53.3 µM]	6.8µM*
CC(C)C1NC(=O)CNC(=O)C2CCCN2C(=O)C(Cc2c[nH]c3ccccc23)NC(=O)CNC(=O)C(Cc2ccc(O)cc2)NC(=O)CNC1=O (configuration not stated)	.	.	.	1%[20.6 µM]	15%[12.6 µM]
COc1ccc(C(=O)Nc2cccc(-c3cn4ccsc4n3)c2)cc1OC	13µM*	i	?	-24%	?
CC(C)CN(C[C@@H](O)[C@H](Cc1ccccc1)NC(=O)O[C@@H]1CO[C@H]2OCC[C@H]21)S(=O)(=O)c1ccc(N)cc1	.	.	.	4%	3%[57.5 µM]
COc1cccc(N2CCN(c3ncc4c(n3)CCN(Cc3ccc(Br)cc3)C4)CC2)c1	-1%	i	3%	-8%	50µM*
COc1cc(OC)cc(-c2ccc3ncc4ccc(=O)n(-c5ccc(N6CCNCC6)c(C(F)(F)F)c5)c4c3c2)c1	.	.	.	-20%[53.3 µM]	43µM*
CS(=O)c1ccc(-c2nc(-c3ccc(F)cc3)c(-c3ccncc3)[nH]2)cc1 (configuration not stated)	.	.	.	8%	35µM*
COc1ccccc1NC(=O)C1=C(C)Nc2nc(SCc3ccccc3F)nn2C1c1ccncc1 (configuration not stated)	10%	i	2%	-2%	89µM*
CNCCN1CCC(c2cc(CN(C)C(=O)c3cccc(Oc4ccccc4)c3)ccn2)CC1	.	.	.	5%[53.3 µM]	5%[29.8 µM]
Oc1ccc(Br)cc1-c1cc(-c2ccccc2)n[nH]1	?	.	-13%	.	.
CN1CCc2cccc3c2C1Cc1ccc(O)c(O)c1-3 (configuration not stated)	.	.	.	14µM*	.
CCN(C(=O)c1cc(S(=O)(=O)N2CCc3ccccc32)cn1C)c1cccc(C)c1	70%	i	46%	-32%	89µM*
SMILES	p53null 39C tox	GALC G270D act	p53null 32C tox	FH mod	NTMT1 inhibitor
COc1ccc(C(=O)O)cc1Nc1nc2ccc(C)cc2n2cnnc12	7%	i	-2%	?	71µM*
C/C1=C\CCC(C)CCO[C@@H]2O[C@H](CO[C@@H]3OC[C@H](O)[C@H](O)[C@H]3OC1=O)[C@@H](O)[C@H](O)[C@H]2O (some centres not stated)	.	.	.	1%[53.3 µM]	-3%[29.8 µM]
CN(C)CCCNC(=O)c1ccc(-c2cnc3c(O)ccc(C(=O)O)c3c2)cc1	.	.	.	.	3%[57.5 µM]
O=C(Nc1ncc(SCCN2CCCC2)s1)[C@]1(c2ccc(S(=O)(=O)C3CC3)cc2)C[C@H]1C1CCCCC1	.	.	.	.	9%
COc1ccc(CNC(=O)C2CCN(C(=O)c3cnn(-c4ccccc4)c3-n3cccc3)CC2)cc1	-8%	i	1%	0%	89µM*
O=c1cc(NCCCN[C@@H]2CCOc3c(Br)cc(Br)cc32)[nH]c2ccsc12	.	.	.	-6%	-10%[57.5 µM]
O=S(=O)(NCc1ccccc1)c1ccc(O)c2ncccc12	.	.	.	.	5%
Cc1ccc(O)c([C@H](CCN(C(C)C)C(C)C)c2ccccc2)c1	.	i	.	0%[53.3 µM]	?
CN(CC(=O)N(Cc1ccc(C2CCCCC2)cc1)c1ccc(C(=O)O)c(O)c1)S(=O)(=O)c1c(F)c(F)c(F)c(F)c1F	.	.	.	-18%[53.3 µM]	32µM*
CCc1c(Cl)c(O)c(Cl)c(O)c1C(=O)O[C@H]1[C@H](O)[C@H](OC)[C@H](OC/C2=C\C=C\C[C@H](O)/C(C)=C\[C@H](CC)[C@@H](O[C@@H]3OC(C)(C)[C@@H](OC(=O)C(C)C)[C@H](O)[C@@H]3O)/C(C)=C/C(C)=C/C[C@@H]([C@@H](C)O)OC2=O)O[C@@H]1C	.	.	.	-3%[53.3 µM]	1%[29.8 µM]
O=C(Nc1ccc(C(=O)N2CCN(c3ccc(F)cc3)CC2)cc1)c1nsc2ccccc12	-14%	i	0%	-19%	6%
Cc1ccc(NC(=O)c2sc3ccccc3c2Cl)cc1	?	i	?	10%	6%
FC(F)(F)c1ccccc1-c1nc(NCc2ccc(-c3ccc4ccccc4c3)cc2)c2ccccc2n1	.	.	.	.	20%
O=C1NC(=O)C(c2cnc3ccccn23)=C1c1cn2c3c(cc(F)cc13)CN(C(=O)N1CCCCC1)CC2	.	.	.	-9%	27µM*!
CCS(=O)(=O)c1ccc2oc(-c3ccc4ccccc4c3)nc2c1	.	.	.	.	3%
CC(C)(O)CS(=O)(=O)Nc1ccc2c(c1)CCN(C(=O)COc1cccnc1)C2	.	.	.	.	-2%
C=CCn1c(=O)c2cnc(Nc3ccc(N4CCN(C)CC4)cc3)nc2n1-c1cccc(C(C)(C)O)n1	.	.	.	?	40µM*!
Cc1cc(C(C#N)c2ccc(Cl)cc2)c(Cl)cc1NC(=O)c1cc(I)cc(I)c1O (configuration not stated)	.	i	.	?	18µM*!
CCc1ccc(C(=O)CC2(O)C(=O)N(Cc3ccc(C)cc3)c3ccccc32)cc1 (configuration not stated)	?	i	1%	2%	-5%
Cc1cc(C)cc(C(=O)Nc2ccc(-c3cn4cccnc4n3)cc2)c1	-8%	i	-2%	2%	?
CC(C)CS(=O)(=O)c1oc(-c2ccc(F)cc2)nc1S(=O)(=O)c1ccccc1	3.2µM*	i	?	?	0%

Screening results deposited in PubChem by National Center for Advancing Translational Sciences (NCATS).
